For 43 sequences, binding signal results are on record in PMC10726135, “HNF4α isoforms regulate the circadian balance between carbohydrate and lipid metabolism in the liver”.

In all, about 18,000 sequences were measured (“log2 normalized intensity”: median about 0.39, highest 2% from about 6.6 on). The entries come from a sample that favours the highest values as a whole.

For this assay, the target named is T1, HNF4alpha2 (COS-7 nuclear extract) (Homo sapiens, UniProt P41235 1-474).
T1 sequence: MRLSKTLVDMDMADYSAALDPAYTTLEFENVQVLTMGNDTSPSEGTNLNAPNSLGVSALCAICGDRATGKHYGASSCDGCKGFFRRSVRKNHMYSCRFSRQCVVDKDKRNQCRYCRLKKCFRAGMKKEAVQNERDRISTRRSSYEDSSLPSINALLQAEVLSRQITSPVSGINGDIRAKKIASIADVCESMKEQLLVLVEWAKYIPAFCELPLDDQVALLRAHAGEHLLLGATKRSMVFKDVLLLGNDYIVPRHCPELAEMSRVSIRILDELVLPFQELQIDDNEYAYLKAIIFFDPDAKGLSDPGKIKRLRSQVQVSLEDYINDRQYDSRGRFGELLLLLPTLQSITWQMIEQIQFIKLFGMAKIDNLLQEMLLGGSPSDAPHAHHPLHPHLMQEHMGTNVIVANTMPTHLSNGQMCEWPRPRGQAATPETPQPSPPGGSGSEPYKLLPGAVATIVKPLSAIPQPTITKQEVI
The experiment in a line: protein-binding microarray; COS-7 nuclear extract on double-stranded Agilent 4x180k PBM; binding buffer, salt, pH and temperature not given in the material; high values mean tight binding. As to conditions: chain copies: 2; label: 3' end of strand 1 on the slide; dsDNA, one strand shown. Summed up:
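COS-7 cells were transiently transfected by CaPO4 with an expression vector for a human HNF4α isoform, and nuclear extracts were prepared from them. The extracts were applied to a custom Agilent SurePrint G3 4x180k array of double-stranded ~60-nt oligonucleotides, with ~44,000 test sequences spotted in quadruplicate. An Agilent G2565CA scanner imaged bound HNF4α at 2-µm resolution. Binding signal is the background-corrected, normalized gProcessedSignal from Agilent software.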
Consider “CTAAGAGATTTGAATATGTACATGGACTTTGCCTAGGGAGATTAGAGTATCGGTCGA”, for which the binding signal was found to be 6.19 log2 normalized intensity.
With “ATGTACATGGACTTTGAACCAAGATATGCTGCCTAGGGAGATTAGAGTATCGGTCGA” the figure was 6.75 log2 normalized intensity.
For the sequence “AGAAAGACATGTTTCTAACTGCCCGCATTCGCCTAGGGAGATTAGAGTATCGGTCGA”, the binding signal worked out at 0.246 log2 normalized intensity.
In the case of “GACCATGTGATGTGAAGAGTGTGGACTTTCGCCTAGGGAGATTAGAGTATCGGTCGA”, the binding signal stood at 4.26 log2 normalized intensity.
As for “GCTAGTAAGGAGCTGAGTCATAGTGGACTTGCCTAGGGAGATTAGAGTATCGGTCGA”, the binding signal was 3.44 log2 normalized intensity.
Turning to “AGATTCGGTGAGGGATTGTTTAGGTACAAAGCCTAGGGAGATTAGAGTATCGGTCGA”, the binding signal is 1.53 log2 normalized intensity.
Regarding “AGGAGGCACTGATAAGCGTATTTCAACCTTGCCTAGGGAGATTAGAGTATCGGTCGA”, the binding signal came to 0.384 log2 normalized intensity.
The result for “GTGGCTACCTGTGCAGATATTTAACCTTTGGCCTAGGGAGATTAGAGTATCGGTCGA” reads 4.11 log2 normalized intensity; that for “ACACTTGCCCTTTGCCCTCACTGGTAGAAGGCCTAGGGAGATTAGAGTATCGGTCGA”, 5.09 log2 normalized intensity.
The result for “TCATTTTACAGATAAGGAAACCAAGGTCCAGCCTAGGGAGATTAGAGTATCGGTCGA” reads 1.45 log2 normalized intensity; that for “TGTACAGGACCATGTTCTCCTAAAGTGACTGCCTAGGGAGATTAGAGTATCGGTCGA”, -0.786 log2 normalized intensity.
Consider “TTCACCTTTCGCCCTTTGTCCTATGACTCTGCCTAGGGAGATTAGAGTATCGGTCGA”, for which the binding signal worked out at 4.63 log2 normalized intensity.
Regarding “GGTCAACACAATCTGATAGTTGATTGATTGGCCTAGGGAGATTAGAGTATCGGTCGA”, the binding signal amounted to 0.627 log2 normalized intensity.
In the case of “ATTGGAAGCTCTTTCCCTCCACCAAGTTTCGCCTAGGGAGATTAGAGTATCGGTCGA”, the binding signal is 0.191 log2 normalized intensity.
With “CAGCCTGGAGGAGGGCGAGGCCGAGCCTCAGCCTAGGGAGATTAGAGTATCGGTCGA”, the binding signal stood at -0.906 log2 normalized intensity.
As to “GCAGAGCAGTTTAGAGAAAGGGTCAAAGGTGCCTAGGGAGATTAGAGTATCGGTCGA”, the binding signal is 5.29 log2 normalized intensity.
As for “ACAGTTCTGATACATTGGACAACTGTACTTGCCTAGGGAGATTAGAGTATCGGTCGA”, the binding signal is 2.1 log2 normalized intensity.
In the case of “TTTTAAGGTCTGGCATTCTTTTTGACCTTTGCCTAGGGAGATTAGAGTATCGGTCGA”, the binding signal came out at 7.55 log2 normalized intensity.
As to “GAGAGAGAGAGAGGTGGGCAAAGGTCTCAAGCCTAGGGAGATTAGAGTATCGGTCGA”, the binding signal stood at 2.55 log2 normalized intensity.
For “TCCAGCATTCTTTTCCCCATACCAGGCAGTGCCTAGGGAGATTAGAGTATCGGTCGA”, the binding signal was determined as 2.37 log2 normalized intensity.
Take “TTATCTCAGATGAGACTTTGGACTTTTGAAGCCTAGGGAGATTAGAGTATCGGTCGA”: the binding signal was 7.12 log2 normalized intensity.
On to “GGACTTCGCTCCGCCGCTAGGTGGCGGGCTGCCTAGGGAGATTAGAGTATCGGTCGA”, for which the binding signal was 1.42 log2 normalized intensity.
For “TTAAGATTTGACCCTTGGCCAGGTGCAGTGGCCTAGGGAGATTAGAGTATCGGTCGA”, the binding signal came to 4.65 log2 normalized intensity.
Take “CATGGGTCTCTTCCTCAGTTTGTTCTTGGGGCCTAGGGAGATTAGAGTATCGGTCGA”: the binding signal amounted to 1.18 log2 normalized intensity.
Turning to “TACATTGGACAACTGTACTTTGGACTGGGGGCCTAGGGAGATTAGAGTATCGGTCGA”, the binding signal was 5.99 log2 normalized intensity.
In the case of “TAAGTCACTGGGCTGATGACCTTTGACTGAGCCTAGGGAGATTAGAGTATCGGTCGA”, the binding signal is 7.08 log2 normalized intensity.
With “ACTTTGGACTTGGGACTTTCGAGTTAATGCGCCTAGGGAGATTAGAGTATCGGTCGA”, the binding signal is 4.12 log2 normalized intensity.
As for “CCTTTTATTTTCTTATCTGCCTAGGCATTTGCCTAGGGAGATTAGAGTATCGGTCGA”, the binding signal is 1.33 log2 normalized intensity.
Regarding “AGCAAACACAAACTATGACCTTTGAAACTTGCCTAGGGAGATTAGAGTATCGGTCGA”, the binding signal stood at 7.13 log2 normalized intensity.
Take “GCAGTGGGACAAAGGTCACAGGAAAGGGACGCCTAGGGAGATTAGAGTATCGGTCGA”: the binding signal was 4.13 log2 normalized intensity.
For the sequence “CTGCGTAACTTACAGTGCACTTTGACCGCTGCCTAGGGAGATTAGAGTATCGGTCGA”, the binding signal was 7.14 log2 normalized intensity.
For “CTGCCCTTTGGAACCTGCCCTCTGTCCCATGCCTAGGGAGATTAGAGTATCGGTCGA”, the binding signal is 4.15 log2 normalized intensity.
Take “CACATTGCAGTATGCCCCCCCACCCCACACGCCTAGGGAGATTAGAGTATCGGTCGA”: the binding signal was 6.96 log2 normalized intensity.
Regarding “TCTTCCTTTCTATCAGCTCTCCGTGGACTTGCCTAGGGAGATTAGAGTATCGGTCGA”, the binding signal turned out to be 3.08 log2 normalized intensity.
“AGGCAGTCTGTTGACCTTTGGCCAAGGGCAGCCTAGGGAGATTAGAGTATCGGTCGA”: the binding signal stood at 7.73 log2 normalized intensity.
Turning to “TTCACCCCATTTTGTCCCTCCCTGCAGCTGGCCTAGGGAGATTAGAGTATCGGTCGA”, the binding signal was determined as 4.07 log2 normalized intensity.
Regarding “TGACTACCAGGTTCTGTACTTTGGAACCTGGCCTAGGGAGATTAGAGTATCGGTCGA”, the binding signal is 6.78 log2 normalized intensity.
As to “GCCTCTTTATCTCCTCCCCTTGAGACTTTAGCCTAGGGAGATTAGAGTATCGGTCGA”, the binding signal was 2.85 log2 normalized intensity.
As to “AAGGCTAGTCTTCTTTGGGGCTTAGATAGCGCCTAGGGAGATTAGAGTATCGGTCGA”, the binding signal amounted to 0.431 log2 normalized intensity.
With “AACCTTTGCCCCAGCTGTCACCCAGCCAGAGCCTAGGGAGATTAGAGTATCGGTCGA” the figure was 3.68 log2 normalized intensity.
With “GACCTTGTTTTCAATGACTACCTGTTACCCGCCTAGGGAGATTAGAGTATCGGTCGA”, the binding signal amounted to 1.45 log2 normalized intensity.
The result for “TTATCTTACATGCCTTATCTGGTTCAAAGGGCCTAGGGAGATTAGAGTATCGGTCGA” reads 2.9 log2 normalized intensity; that for “GCCCCAGCTCGCTCAGCTGGTTGCCCCTTTGCCTAGGGAGATTAGAGTATCGGTCGA”, 4.14 log2 normalized intensity.
